About 710 (39%) of roughly 1,800 compounds were called active. Roughly 28% stayed inconclusive and do not appear here.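 The calls were made as follows: active = luciferase signal rise whose fitted curve crosses a set activity limit at or below the top valid tested dose; inconclusive = flat fit with 30 to 70% rise, or poor fit; inactive = signal falling, flat within 30%, or crossing above top dose.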 The list is a sample of the results. Results with a measured potency or affinity are listed apart.

Drawing on PubChem BioAssay AID624404 (Broad Institute, 2012), this text covers outcome for 63 compounds.

The assay in a line: reporter signal increase, D54 LucT cells – cell-based, luminescence, cherry pick, counter-screen for N-linked glycosylation inhibitor project, dose response (AID 624404). Conditions: D54 LucT luciferase reporter counterscreen, 24 h; series mostly up to 19.5 µM. A general note: A counterscreen serves to expose hits that act by an unwanted route or on another target.
For the compound `O=C(NCCN1C(=O)S/C(=C\c2cccc(Cl)c2Cl)C1=O)C1=COCCO1`, the compound was called inactive.
As for `Cc1noc2ncnc(Sc3ccc(Cl)cc3)c12`, the entry is “inactive”.
Take `CCn1c(=O)cc(C(=O)OC)sc1=Nc1ccc(F)c(F)c1`: the call was inactive.
For `COC(=O)c1cc(=O)n(Cc2ccco2)c(=Nc2ccc(F)cc2)s1`, the compound was classed as inactive.
Consider `CCN(CC(=O)Nc1ccccc1OC)CC(=O)Nc1ccccc1-c1ccccc1`, for which the compound was classed as inactive.
On to `COc1ccc(C(=O)NCCN(C)C)c2nc3ccccc3cc12`, for which the outcome was inactive.
With `CCCc1cc(C(=O)N/N=C/c2ccc(C)o2)c2ccccc2n1`, the outcome was inactive.
As for `O=C(/C=C/c1ccc(-c2ccccc2[N+](=O)[O-])o1)c1ccc(Br)cc1`, the entry is “inactive”.
As to `N#Cc1cc2[nH]c3ccccc3c2[n+](-c2ccc([N+](=O)[O-])cc2)c1N`, the call was inactive.
For `Cn1cnc([N+](=O)[O-])c1Sc1nc2ccccc2[nH]1` the value was “inactive”.
Regarding `CCN(CC)CCNc1ccc(CO)c2oc3ccccc3c(=O)c12`, the outcome was inactive.
As for `CCn1c(=O)c2cc(C(=O)NCCN(C)C)sc2c2ccccc21`, the entry is “inactive”; as for `CCN(CC)CCNc1ccc(CO)c2oc3cc(Cl)ccc3c(=O)c12`, “inactive”.
As to `Cn1nc(C(F)(F)F)c(/C=N/OC(=O)c2ccccc2Cl)c1SCc1ccc(Cl)cc1`, the call was inactive.
Take `CCCCc1ccc(N/C(N)=N/c2nc(C)cc(C)n2)cc1`: the compound was classed as inactive.
For `Cc1cc(C)nc(/N=C(\N)Nc2ccc(OCCC(C)C)cc2)n1` the value was “inactive”.
For `CC1CN(C(=O)/C=C/c2ccc([N+](=O)[O-])s2)CC(C)O1` (stereo not drawn), the compound was classed as inactive.
For `O=C(/C=C/c1ccc([N+](=O)[O-])s1)N1CCCCC1` the value was “inactive”; for `COc1ccc(C=C(c2nc3ccccc3s2)c2nc3ccccc3s2)cc1O`, “inactive”; for `COCC(=O)OC/C(O)=C(\C#N)c1nc2ccccc2[nH]1`, “inactive”.
For `Cc1c(-c2cccc(Cl)c2)nc2ccccc2c1C(=O)OC/C(O)=C(\C#N)c1nc2ccccc2[nH]1` the value was “inactive”; for `CC(=O)Nc1cccc(-c2ccnc3c2CC(C(=O)NCc2ccco2)O3)c1` (stereo not drawn), “inactive”.
For `COc1ccc(NC(=O)C2Cc3c(-c4ccc5c(c4)OCO5)ccnc3O2)cc1` (stereo not drawn) the value was “inactive”.
On to `COc1ccc(NC(=O)C2Cc3c(-c4cccc(C(C)=O)c4)ccnc3O2)cn1` (stereo not drawn), for which the outcome was inactive.
With `COc1ccc(CCCNC(=O)C2Cc3c(-c4cccc(C(C)=O)c4)ccnc3O2)cc1` (stereo not drawn), the call was inactive.
With `CS(=O)(=O)Nc1cccc(NC(=O)C2Cc3c(-c4ccccc4)ccnc3O2)c1` (stereo not drawn), the result was inactive.
As for `COc1ccc(Nc2cc(C)nc3ccc(OC)cc23)cc1`, the entry is “inactive”; as for `COc1ccc2nc(C)cc(Nc3ccc(N4CCOCC4)cc3)c2c1`, “inactive”.
For `CN(C1=C(NC(=O)c2ccc(Cl)cc2)C(=O)c2ccccc2C1=O)c1ccccc1` the value was “inactive”; for `CC[C@@H]1CC=C[C@H]2[C@H]1C(=O)N(Cc1ccccc1)[C@H]2c1ccoc1`, “inactive”.
For `NC(=O)/C=C\C(=O)Nc1cccc(C(F)(F)F)c1` the value was “inactive”.
With `O=C(OCn1ncc(Cl)c(Cl)c1=O)c1ccc(C(F)(F)F)cc1`, the compound was called inactive.
As for `C=CCOc1ccc(C2C(C#N)=C(N)N(Nc3ccccc3)C3=C2C(=O)CCC3)cc1OC` (stereo not drawn), the compound was called inactive.
On to `COc1cc(-c2cc3nc(NCCOc4ccccc4)ccn3n2)cc(OC)c1OC`, for which the compound was classed as inactive.
As to `CCOC(=O)/C=C(\C)Sc1cc(=O)oc2ccccc12`, the compound was classed as inactive.
With `CCc1ccc(/C=N/NC(=O)c2cc(-c3ccncc3)nc3ccccc23)s1`, the outcome was inactive.
Regarding `O=C(N=Nc1c(O)[nH]c2ccc(Br)cc12)c1cc(-c2cccs2)nc2ccccc12`, the outcome was inactive.
Consider `C=C(C)Cc1c(C)c(C#N)c2nc3ccccc3n2c1NCCCN(C)C`, for which the result was inactive.
As for `COc1ccc(CCCNC(=O)C2(C)Cc3c(-c4ccc5c(c4)OCO5)ccnc3O2)cc1` (stereo not drawn), the entry is “inactive”.
With `COc1cc(C2c3cc4c(cc3OC(Nc3ccc(C(=O)O)cc3)C2C)OCO4)cc(OC)c1OC` (stereo not drawn), the result was inactive.
As for `Clc1cccc(Cl)c1Cn1cnc2c(NCc3ccco3)ncnc21`, the entry is “inactive”.
`Cc1ccc2cc(CN(CCCN(C)C)C(=O)NCc3ccccc3)c(=O)[nH]c2c1C`: the compound was classed as inactive.
As for `CCN(CC)Cc1cc(Nc2c3ccccc3nc3c4ccccc4n(C)c23)cc(CN(CC)CC)c1O`, the entry is “inactive”.
For `COc1ccc2[nH]c3c(N4CCC(O)(c5cccc(C(F)(F)F)c5)CC4)ncnc3c2c1`, the result was inactive.
For the compound `COc1ccc(CN2C(=O)C(C)Nc3ncnc(N4CCc5ccccc5C4)c32)cc1` (stereo not drawn), the compound was classed as inactive.
For `Cc1nc2ccccc2c2oc(C(=O)NCCCN3CC(C)CC(C)C3)cc12` (stereo not drawn) the value was “inactive”; for `O=C(NCC1CCCO1)c1cc(-c2ccccc2)on1` (stereo not drawn), “inactive”; for `O=C1C=C(Nc2ccc(Cl)cc2Cl)CC(c2ccco2)C1` (stereo not drawn), “inactive”.
For the compound `NC(=O)CC(NC(=O)Cc1ccc(Cl)cc1)c1ccc(NC2CCCC2)c([N+](=O)[O-])c1` (stereo not drawn), the outcome was inactive.
Turning to `NC(=O)CC(NC(=O)c1ccc(Br)cc1)c1ccc(N2CCCCCCC2)c([N+](=O)[O-])c1` (stereo not drawn), the call was inactive.
Regarding `NC(=O)CC(NC(=O)Cc1ccc(Br)cc1)c1ccc(NCc2cc(F)ccc2F)c([N+](=O)[O-])c1` (stereo not drawn), the compound was classed as inactive.
For `NC(=O)CC(NC(=O)Cc1ccc(Cl)cc1)c1ccc(NC2CC3CCC2C3)c([N+](=O)[O-])c1` (stereo not drawn), the call was inactive.
As for `NC(=O)CC(NC(=O)Cc1ccc(Cl)cc1)c1ccc(NC2CCN(Cc3ccccc3)CC2)c([N+](=O)[O-])c1` (stereo not drawn), the entry is “inactive”.
Consider `O=C(CC1Sc2ccccc2NC1=O)NNc1ccc(Cl)c(Cl)c1` (stereo not drawn), for which the call was inactive.
Consider `CCCCOc1ccccc1C1CC(=O)NC2=C1C(=O)CCC2` (stereo not drawn), for which the call was inactive.
Take `CC(C)Nc1ccc(C(CC(N)=O)NC(=O)Cc2ccc(Br)cc2)cc1[N+](=O)[O-]` (stereo not drawn): the result was inactive.
For `COc1ccc(C=CC(=O)c2ccc3cc(OC)c(OC)cc3c2)cc1OC`, the result was inactive.
For `COc1ccc(NC(=O)c2cccc(Oc3ccccc3)c2)cn1` the value was “inactive”.
With `O=C(NC1CCCCC1)C(c1cccnc1)N(C(=O)CCl)c1cccc(Cl)c1` (stereo not drawn), the compound was classed as inactive.
For `Cc1cccc(N2C(=O)CC(N3CCN(C(=O)c4ccccc4)CC3)C2=O)c1` (stereo not drawn) the value was “inactive”.
In the case of `Cn1c(C(=O)NC2CCCCCC2)cc2c(=O)n(C)c3ccccc3c21`, the call was inactive.
`Cc1ccc(S(=O)(=O)N(C)C[C@@H]2Oc3ccc(NC(=O)CCC(F)(F)F)cc3CC(=O)N([C@@H](C)CO)C[C@@H]2C)cc1`: the result was inactive.
As for `C[C@H](CO)N1C[C@H](C)[C@@H](CN(C)Cc2ccccc2)Oc2ccc(NC(=O)CCCCCC(=O)Nc3ccccc3N)cc2C1=O`, the entry is “inactive”.
